Screening data deposited in PubChem by Broad Institute.
The list is not random: actives were taken first. Their share in the collection is about 6.7%.
T cruzi growth: T. cruzi proliferation inhibition; T. cruzi beta-gal in NIH3T3, GalScreen luminescence, 90 h; inhibition, % at 8.34 µM; 77,000 compounds, 5.9% hits; AID 624255;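 active = mean inhibition above about 93%, with at least 55% of replicates each passing it, limit read from the data, passing the limit was not always enough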
C diff HTS: blocks growth of Clostridium difficile | Clostridium difficile clinical isolate growth, OD600, 24 h; active compounds read low | growth activity, negative = inhibition, % at 16 µg/mL (by protocol) | 86,000 compounds, 0.25% hits | AID 1259249;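 active = mean growth activity at or below -80% and every replicate also at or below -80%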;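 also: 0% = DMSO wells and -100% = levofloxacin 16 µg/mL wells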
Pf Dd2 growth: inhibitors of Plasmodium falciparum Dd2 growth. AID 1159554. P. falciparum Dd2 growth, SYBR Green, 72 h; active compounds read low. 94,000 compounds, 2.3% hits. activity change, % at 10 µM; in the data active = activity change below about -80%
Numbers without * were called inactive; . = no result given.

SMILES	T cruzi growth	C diff HTS	Pf Dd2 growth
Cc1ccc(S(=O)(=O)N(C)C[C@@H]2Oc3ccc(NC(=O)CCCCCC(=O)Nc4ccccc4N)cc3CC(=O)N([C@@H](C)CO)C[C@@H]2C)cc1	50	-5	-88*
C[C@H](CO)N1C[C@H](C)[C@H](CN(C)Cc2cccc3c2OCCCO3)OCc2ccccc2-c2c(n(C)c3ccccc23)C1=O	.	0	-71
C[C@H]1CN([C@@H](C)CO)C(=O)c2cc(C#CC3CC3)cnc2O[C@@H]1CN(C)C(=O)C1CCCCC1	59	.	-23
N#C[C@H]1[C@H](c2ccc(C#Cc3ccccc3F)cc2)[C@H](CO)N1C(=O)C1CCC1	55	-9	-32
Cc1cccc(S(=O)(=O)N[C@H]2CC[C@H](CCNC(=O)c3cnccn3)O[C@H]2CO)c1	32	.	13
C/C=C/c1ccc([C@H]2[C@H](CO)N(C(=O)c3cnccn3)C23CN(C(=O)C2CC2)C3)cc1	.	-3	-6
Cc1ccc(S(=O)(=O)N2CC[C@@H]3[C@H](CO)Nc4ccc(C#Cc5cccc(F)c5)cc4[C@@H]32)cc1	71	-1	-3
Cc1noc(C)c1S(=O)(=O)N(C)C[C@H]1OCCCC[C@H](C)Oc2ccc(NC(=O)Nc3cccc4ccccc34)cc2C(=O)N([C@H](C)CO)C[C@H]1C	.	0	-92*
CO[C@H]1CN(C)C(=O)c2ccc(NS(=O)(=O)c3ccccc3F)cc2OC[C@H](C)NC[C@H]1C	46	.	13
COc1ccc(NC(=O)N(C)C[C@H]2OCCCC[C@H](C)Oc3ccc(NC(=O)Nc4cccc5ccccc45)cc3C(=O)N([C@@H](C)CO)C[C@H]2C)cc1	-16	2	-85*
C[C@@H]1CN([C@@H](C)CO)C(=O)c2cc(NC(=O)Nc3cccc4ccccc34)ccc2O[C@@H](C)CCCCO[C@@H]1CN(C)S(=O)(=O)c1cn(C)cn1	19	8	-90*
C[C@@H]1CN([C@H](C)CO)C(=O)c2cc(NC(=O)Cc3ccccc3)ccc2O[C@@H](C)CCCCO[C@@H]1CN(C)S(=O)(=O)c1cccs1	-98	4	-81*
CO[C@@H]1CN(C)C(=O)c2cc(NC(C)=O)ccc2OC[C@H](C)N(C(=O)c2ccccn2)C[C@@H]1C	-48	-2	12
C[C@H](O)C#Cc1ccc([C@H]2[C@@H](CO)N3CCCCN(S(=O)(=O)c4ccccc4)C[C@@H]23)cc1	90	-1	-14
COCC#Cc1ccc2c(c1)O[C@@H](CN(C)Cc1ccc3c(c1)OCO3)[C@@H](C)CN([C@H](C)CO)S2(=O)=O	.	0	-59
O=S(=O)(Cc1ccccc1)N1[C@@H]2CNC[C@H]1C2c1ccc(/C=C/c2ccccc2)cc1 (stereo partly drawn)	.	28	5
Cc1ccc(S(=O)(=O)N(C)C[C@H]2Oc3cc(C4=CCCC4)ccc3S(=O)(=O)N([C@@H](C)CO)C[C@@H]2C)cc1	.	4	-50
C=CCNC(=O)[C@@H]1[C@H]2C(=O)O[C@H](c3ccccc3)[C@H](c3ccccc3)N2[C@H](c2ccc(O)cc2)[C@@]12C(=O)N(C(=O)OCCOC)c1ccc(C#Cc3ccc(OC)cc3)cc12	.	3	.
Cc1ccc(S(=O)(=O)Nc2ccc3c(c2)CC(=O)N([C@H](C)CO)C[C@@H](C)[C@@H](CN(C)Cc2ccc(C(=O)Nc4ccccc4N)cc2)O3)cc1	59	2	-86*
C[C@@H]1CN([C@H](C)CO)C(=O)c2cc(-c3cncnc3)cnc2O[C@@H]1CN(C)C(=O)c1cccc(F)c1	13	-3	21
CC(C)NC(=O)Nc1ccc2c(c1)C(=O)N([C@@H](C)CO)C[C@@H](C)[C@@H](CN(C)S(=O)(=O)c1cccs1)OCCCC[C@H](C)O2	.	1	.
C[C@@H]1CN([C@@H](C)CO)C(=O)c2cc(NC(=O)Cc3ccccc3)ccc2O[C@@H]1CN(C)Cc1ccc(C(=O)Nc2ccccc2N)cc1	44	3	-86*
Cc1ccccc1S(=O)(=O)N(C)C[C@@H]1OCc2ccccc2-c2c(n(C)c3ccccc23)C(=O)N([C@@H](C)CO)C[C@@H]1C	83	.	-89*
CCCN(C)C[C@H]1Oc2cc(C#Cc3ccccc3OC)ccc2S(=O)(=O)N([C@H](C)CO)C[C@H]1C	79	3	-81*
C[C@H](CO)N1C[C@H](C)[C@@H](CN(C)C(=O)CCN(C)C)OCc2ccccc2-c2c(n(C)c3ccccc23)C1=O	71	5	-85*
